Reference: PubChem BioAssay (NCI)
About 83,000 compounds went through this panel and 20% of them were active in at least one assay; those are over-represented in the sample as a whole.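 The test compound was applied at a single concentration to cells in 96-well plates for 48 hours, and percent growth was recorded.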 The source made the active and inactive calls. How the source made its calls: active means growth percent below 10; inactive means the rest.

tested on: MDA-MB-468 breast; experiment: NCI-60 one-dose screen, 48 h (100 = growth as untreated, 0 = no growth, -100 = all killed); conditions: 10 µM unless noted

Structure (SMILES) | growth
Cc1ccc(S(=O)(=O)NCCNc2cc(-c3cn(C(C)(C)C)nc3-c3cccc(O)c3)ccn2)cc1 | 35.8% (inactive)
NC(=O)c1c(NC(=O)c2ccc(C(F)(F)F)cc2Cl)sc2c1CCC(=O)C2 | -33.8% (active)
CC(=O)C(/C=N/C(N)=O)=C(/C)O | 109% (inactive)
CS(=O)(=O)c1ccc(-c2nc3ccccn3c2/C=N/Nc2nc(-c3ccc(Cl)cc3)cs2)cc1 | 94.2% (inactive)
CC(C)Nc1cc(-c2c[nH]c(C(=O)N[C@H](CO)c3cccc(Cl)c3)c2)c(Cl)cn1 | 43.6% (inactive)
COC(=O)[C@]12CC[C@@H](C)[C@H](C)[C@@H]1C1=CC[C@@H]3[C@@]4(C)C(C=O)=C[C@@](C)(COS(C)(=O)=O)C4=CC[C@@]3(C)[C@]1(C)CC2 | -59.8% (active)
CCOC(=O)OCC(=O)[C@@]1(O)CC[C@H]2[C@@H]3CCC4=CC(=O)CC[C@]4(C)[C@H]3[C@@H](O)C[C@@]21C | 123% (inactive)
CC(=O)/C(=C/c1ccc(Cl)cc1)C(=O)c1ccccc1 | 96.9% (inactive)
Cc1cc(-c2ccccc2)c(C)n1Cc1ccc(Cl)cc1 | 27.7% (inactive)
O=C1NC(=S)NC(=O)C1=Cc1cn(Cc2ccccn2)c2ccccc12 | -40.6% (active)
CCCCCCCCc1ccc(OCCOCC[N+](C)(C)CC)cc1 (tested in a mixture with another compound) | -11.3% (active)
CC(=O)NC(N)=S | 109% (inactive)
COc1ccc(C2CC(c3ccc4ccccc4c3)=NN2c2nc(O)c(C3=c4cc(OC)ccc4=NC3=O)s2)cc1 (stereo not drawn) | -46.5% (active)
